# For some of these results: Results with a measured potency or affinity are listed apart.
# Assays:
# Design in all cases: scale not given: direction of the effect not stated beside the values
# [1] = target: Protein translocase subunit SecA (Escherichia coli (strain K12)) (UniProt P10408); assay: Assay to Identify E. coli SecA ATPase Inhibitors; format: functional; details: 30 µM
# [2] = target: T1, Ubiquitin-activating enzyme e1, putative (Leishmania donovani (strain BPK282A1)) (UniProt E9BSI1); assay: Leishmania donovani Ubiquitin Activating Enzyme (LdE1); format: functional; details: 30 µM
# T1 sequence (whole entry): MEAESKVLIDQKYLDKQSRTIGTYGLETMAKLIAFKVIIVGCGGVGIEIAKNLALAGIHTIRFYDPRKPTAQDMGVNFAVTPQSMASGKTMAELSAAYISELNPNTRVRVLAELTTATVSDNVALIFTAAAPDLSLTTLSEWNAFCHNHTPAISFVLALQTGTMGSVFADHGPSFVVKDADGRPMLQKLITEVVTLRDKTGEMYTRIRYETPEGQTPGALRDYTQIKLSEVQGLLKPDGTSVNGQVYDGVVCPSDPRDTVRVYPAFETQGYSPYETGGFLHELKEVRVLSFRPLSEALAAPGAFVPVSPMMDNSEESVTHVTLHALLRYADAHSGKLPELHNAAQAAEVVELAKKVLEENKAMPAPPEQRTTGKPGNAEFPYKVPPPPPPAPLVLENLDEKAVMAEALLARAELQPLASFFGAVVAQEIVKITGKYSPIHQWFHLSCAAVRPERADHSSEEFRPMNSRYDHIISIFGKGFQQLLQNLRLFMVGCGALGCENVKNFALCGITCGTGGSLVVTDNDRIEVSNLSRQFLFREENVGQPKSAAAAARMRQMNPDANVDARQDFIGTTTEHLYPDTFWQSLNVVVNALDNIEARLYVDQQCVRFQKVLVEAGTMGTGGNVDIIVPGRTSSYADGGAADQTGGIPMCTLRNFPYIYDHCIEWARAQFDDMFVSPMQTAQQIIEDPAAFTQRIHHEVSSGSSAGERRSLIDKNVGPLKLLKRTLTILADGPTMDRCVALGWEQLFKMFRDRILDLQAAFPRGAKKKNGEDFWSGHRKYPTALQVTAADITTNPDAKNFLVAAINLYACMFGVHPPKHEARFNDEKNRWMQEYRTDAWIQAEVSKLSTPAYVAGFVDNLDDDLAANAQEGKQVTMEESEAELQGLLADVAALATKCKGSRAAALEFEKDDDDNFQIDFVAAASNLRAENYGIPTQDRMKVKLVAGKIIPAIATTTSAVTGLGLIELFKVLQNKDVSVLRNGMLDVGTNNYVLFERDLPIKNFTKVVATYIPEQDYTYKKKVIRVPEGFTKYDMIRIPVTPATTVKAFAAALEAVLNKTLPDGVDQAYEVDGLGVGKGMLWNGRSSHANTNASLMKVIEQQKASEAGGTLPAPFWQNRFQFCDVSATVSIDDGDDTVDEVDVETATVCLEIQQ
# [3] = target: AMP-activated protein kinase, AMPK (Homo sapiens) (UniProt P54646+O43741+P54619+Q9UGJ0+Q9Y478+Q13131+Q9UGI9); assay: AMP-dependent Kinase enzyme assay. An in vitro enzyme assay that detects ADP turnover that is directly proportional to AMPK activity. This uses naive AMPK that is activated during the assay with MK-8722; format: functional; details: 30 µM
# [4] = target: Sialic acid-binding Ig-like lectin 9 (Homo sapiens) (UniProt Q9Y336); assay: Hs-Siglec9 ALPHAscreen SOP 20170721; details: 10 µM
# Sialic acid-binding Ig-like lectin 9 (Homo sapiens), sequence (Q9Y336 whole entry): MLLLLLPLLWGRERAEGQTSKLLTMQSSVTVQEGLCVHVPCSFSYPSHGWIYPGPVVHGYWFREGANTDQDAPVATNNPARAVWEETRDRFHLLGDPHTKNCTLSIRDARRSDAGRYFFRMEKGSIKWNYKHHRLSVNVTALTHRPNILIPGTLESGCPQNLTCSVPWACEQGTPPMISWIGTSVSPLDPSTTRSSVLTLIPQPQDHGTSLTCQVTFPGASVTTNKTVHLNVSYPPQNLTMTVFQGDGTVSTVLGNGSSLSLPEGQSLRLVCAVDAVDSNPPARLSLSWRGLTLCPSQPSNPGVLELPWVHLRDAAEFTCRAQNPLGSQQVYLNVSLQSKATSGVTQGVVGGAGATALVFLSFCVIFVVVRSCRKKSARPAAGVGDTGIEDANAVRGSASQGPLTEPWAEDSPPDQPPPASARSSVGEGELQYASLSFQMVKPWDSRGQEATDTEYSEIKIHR
# Trypanosoma cruzi = assay: Trypanosoma cruzi phosphomannomutase and mannose-1-phosphate guanylyltransferase assay; format: functional; details: 10 µM
# [5] = target: T2, Arginase-2, mitochondrial (Homo sapiens) (UniProt P78540); assay: in vitro enzyme assay to detect the production of urea directly proportional to the activity of Arginase II; format: functional; details: 33.3 µM; further: in the data most compounds retested in dose-response had high values
# T2 sequence (whole entry): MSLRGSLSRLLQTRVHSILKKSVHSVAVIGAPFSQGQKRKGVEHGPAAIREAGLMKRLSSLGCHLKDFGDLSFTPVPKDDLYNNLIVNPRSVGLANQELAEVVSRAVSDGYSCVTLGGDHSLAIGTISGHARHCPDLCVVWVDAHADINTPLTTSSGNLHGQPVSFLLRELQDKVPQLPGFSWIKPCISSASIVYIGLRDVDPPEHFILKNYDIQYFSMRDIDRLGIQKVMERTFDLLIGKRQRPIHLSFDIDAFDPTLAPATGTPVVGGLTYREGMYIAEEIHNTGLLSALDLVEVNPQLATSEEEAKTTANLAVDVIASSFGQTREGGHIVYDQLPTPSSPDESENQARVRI
# [6] = target: T3, Proteasome subunit beta (Trypanosoma cruzi) (UniProt O96673); assay: Trypanosoma cruzi proteasome chymotrypsin-like activity (TcProtChymo) assay.; further: in the data most compounds retested in dose-response had high values; format: functional; details: 9.37 µM
# T3 sequence (whole entry): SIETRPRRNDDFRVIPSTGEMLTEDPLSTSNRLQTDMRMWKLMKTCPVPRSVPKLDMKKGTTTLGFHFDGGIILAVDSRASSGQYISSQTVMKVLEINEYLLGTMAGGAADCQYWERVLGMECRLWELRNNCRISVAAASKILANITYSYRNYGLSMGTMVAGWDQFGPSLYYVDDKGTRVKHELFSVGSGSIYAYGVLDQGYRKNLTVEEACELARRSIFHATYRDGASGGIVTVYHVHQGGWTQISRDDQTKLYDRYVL
# Homo sapiens = organism: Homo sapiens; assay: To identify inhibition of the IFN signalling (Jak-Stat) pathway via expression of an eGFP reporter gene under the control of an IFN-stimulated response element (ISRE) containing MxA promoter.; format: functional; details: 30 µM
# [7] = target: T4, Tyrosyl-tRNA synthetase, putative (Trypanosoma cruzi (strain CL Brener)) (UniProt Q4DSP6); assay: Trypanosoma cruzi tyrosyl tRNA synthetase (TcYRS) _High Tyrosine SOP; format: functional; details: 30 µM; further: in the data most compounds retested in dose-response had high values
# T4 sequence (whole entry): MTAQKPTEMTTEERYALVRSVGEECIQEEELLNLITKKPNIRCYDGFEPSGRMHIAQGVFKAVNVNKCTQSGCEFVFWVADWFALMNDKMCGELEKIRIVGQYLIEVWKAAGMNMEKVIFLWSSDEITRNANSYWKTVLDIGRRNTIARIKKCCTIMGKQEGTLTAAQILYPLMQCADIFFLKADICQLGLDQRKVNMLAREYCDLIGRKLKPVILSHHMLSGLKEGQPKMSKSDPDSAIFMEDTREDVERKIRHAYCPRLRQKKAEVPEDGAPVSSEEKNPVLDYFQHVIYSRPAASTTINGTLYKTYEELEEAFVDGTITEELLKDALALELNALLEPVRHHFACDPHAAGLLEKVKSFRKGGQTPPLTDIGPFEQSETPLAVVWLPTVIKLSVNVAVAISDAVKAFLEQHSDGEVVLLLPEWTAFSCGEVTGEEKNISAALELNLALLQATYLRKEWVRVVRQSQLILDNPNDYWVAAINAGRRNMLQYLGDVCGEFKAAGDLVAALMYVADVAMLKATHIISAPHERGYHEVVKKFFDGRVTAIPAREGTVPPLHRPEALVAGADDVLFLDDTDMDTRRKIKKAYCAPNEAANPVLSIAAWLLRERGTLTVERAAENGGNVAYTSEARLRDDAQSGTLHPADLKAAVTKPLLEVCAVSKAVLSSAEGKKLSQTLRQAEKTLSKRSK
# [8] = target: T4, Tyrosyl-tRNA synthetase, putative (Trypanosoma cruzi (strain CL Brener)); assay: Trypanosoma cruzi tyrosyl tRNA synthetase (TcYRS) SOP; format: functional; details: 30 µM
# [9] = target: Chromo domain-containing protein 1 (Saccharomyces cerevisiae (strain ATCC 204508 / S288c) (Baker's yeast)) (UniProt P32657); assay: ScCHD-1 Enzyme Inhibition Assay; format: functional; details: 30 µM; further: in the data most compounds retested in dose-response had high values
# Chromo domain-containing protein 1 (Saccharomyces cerevisiae (strain ATCC 204508 / S288c) (Baker's yeast)), sequence (P32657 whole entry, the tested form may be a part): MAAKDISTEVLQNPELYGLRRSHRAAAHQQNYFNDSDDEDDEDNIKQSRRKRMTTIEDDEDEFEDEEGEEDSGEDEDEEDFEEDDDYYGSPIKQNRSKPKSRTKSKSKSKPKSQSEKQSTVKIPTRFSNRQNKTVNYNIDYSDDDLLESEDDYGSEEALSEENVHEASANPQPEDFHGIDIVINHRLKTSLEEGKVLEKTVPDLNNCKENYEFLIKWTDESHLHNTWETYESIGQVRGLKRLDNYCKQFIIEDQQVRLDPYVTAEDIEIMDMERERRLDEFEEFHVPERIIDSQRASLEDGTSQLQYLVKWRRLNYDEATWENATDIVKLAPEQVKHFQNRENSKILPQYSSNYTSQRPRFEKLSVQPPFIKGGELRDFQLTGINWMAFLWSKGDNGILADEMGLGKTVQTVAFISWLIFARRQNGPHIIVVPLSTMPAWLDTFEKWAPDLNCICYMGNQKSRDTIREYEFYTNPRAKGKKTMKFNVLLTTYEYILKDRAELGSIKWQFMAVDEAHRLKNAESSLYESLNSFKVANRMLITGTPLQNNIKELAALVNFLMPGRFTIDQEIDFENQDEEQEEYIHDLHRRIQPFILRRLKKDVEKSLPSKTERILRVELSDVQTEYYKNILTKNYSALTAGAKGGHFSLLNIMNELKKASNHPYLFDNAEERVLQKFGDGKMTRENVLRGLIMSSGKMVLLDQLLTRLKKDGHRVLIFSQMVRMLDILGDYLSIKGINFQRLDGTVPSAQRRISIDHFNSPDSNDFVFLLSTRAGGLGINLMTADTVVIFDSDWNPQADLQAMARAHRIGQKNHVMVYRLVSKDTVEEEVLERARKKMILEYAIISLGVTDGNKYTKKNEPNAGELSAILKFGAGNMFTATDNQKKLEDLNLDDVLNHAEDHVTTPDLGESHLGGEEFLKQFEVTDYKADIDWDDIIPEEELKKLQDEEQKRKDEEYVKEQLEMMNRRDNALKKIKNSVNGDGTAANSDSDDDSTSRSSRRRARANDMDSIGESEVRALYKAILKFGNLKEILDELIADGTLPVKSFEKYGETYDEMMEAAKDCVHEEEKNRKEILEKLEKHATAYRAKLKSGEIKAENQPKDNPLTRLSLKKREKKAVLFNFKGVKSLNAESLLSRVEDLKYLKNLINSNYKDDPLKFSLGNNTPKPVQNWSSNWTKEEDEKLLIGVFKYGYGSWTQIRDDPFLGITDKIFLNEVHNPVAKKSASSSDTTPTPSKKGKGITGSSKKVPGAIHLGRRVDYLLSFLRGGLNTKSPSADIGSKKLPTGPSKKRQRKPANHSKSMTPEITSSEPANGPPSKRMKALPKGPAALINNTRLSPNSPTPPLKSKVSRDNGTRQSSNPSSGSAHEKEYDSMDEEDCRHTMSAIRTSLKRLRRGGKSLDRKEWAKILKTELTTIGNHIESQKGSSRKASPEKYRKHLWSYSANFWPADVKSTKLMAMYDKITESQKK
# Protein translocase subunit SecA (Escherichia coli (strain K12)), sequence (P10408 whole entry): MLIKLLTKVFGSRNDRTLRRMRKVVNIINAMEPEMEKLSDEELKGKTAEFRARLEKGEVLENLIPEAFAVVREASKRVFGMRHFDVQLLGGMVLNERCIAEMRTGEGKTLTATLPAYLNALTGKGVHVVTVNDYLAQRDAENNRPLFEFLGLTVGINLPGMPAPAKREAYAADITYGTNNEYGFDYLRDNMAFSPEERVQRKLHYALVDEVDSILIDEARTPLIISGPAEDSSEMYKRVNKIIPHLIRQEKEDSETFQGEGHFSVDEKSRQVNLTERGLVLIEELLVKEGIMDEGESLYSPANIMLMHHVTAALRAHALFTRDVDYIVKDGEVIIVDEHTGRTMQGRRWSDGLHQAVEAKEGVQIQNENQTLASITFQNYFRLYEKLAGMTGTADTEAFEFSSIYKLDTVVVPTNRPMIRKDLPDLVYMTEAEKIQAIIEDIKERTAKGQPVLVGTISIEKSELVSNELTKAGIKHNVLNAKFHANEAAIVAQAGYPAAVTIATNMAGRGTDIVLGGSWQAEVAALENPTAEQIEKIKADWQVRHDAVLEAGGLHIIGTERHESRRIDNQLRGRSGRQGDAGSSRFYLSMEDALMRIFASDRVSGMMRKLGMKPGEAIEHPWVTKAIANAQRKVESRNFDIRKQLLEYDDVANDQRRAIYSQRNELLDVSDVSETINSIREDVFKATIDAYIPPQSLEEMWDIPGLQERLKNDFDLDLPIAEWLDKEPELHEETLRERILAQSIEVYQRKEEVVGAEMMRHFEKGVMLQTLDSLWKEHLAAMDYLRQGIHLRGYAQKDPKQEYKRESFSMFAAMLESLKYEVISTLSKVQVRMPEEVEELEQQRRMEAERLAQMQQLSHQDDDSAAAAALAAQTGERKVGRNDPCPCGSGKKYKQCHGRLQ
Compound,Percent Effect [1] [%],Percent Effect [2] [%],Percent Effect [3] [%],Percent Effect [4] [%],Percent Effect (Trypanosoma cruzi) [%],Percent Effect [5] [%],Percent Effect [6] [%],Percent Effect (Homo sapiens) [%],Percent Effect [7] [%],Percent Effect [8] [%],Percent Effect [9] [%]
CCOc1ccnc(N2CCN(C(=O)c3cc(Cl)c[nH]3)CC2)n1,-4.52,12.7,0.626,5.17,1.98,0.38,2.54,0.798,9.36,21.5,-5.03
c1ccc(-c2cnc(CNCC3CCCN3c3cccnn3)o2)cc1 (stereo not given),-1.23,-5.2,3.3,-5.27,1.86,3.16,15.8,0.932,16.2,21.2,-20.7
CCn1ccnc1CN1CCCC(CO)(Cc2cccc(Cl)c2)C1 (stereo not given),-5.53,2.7,-2.31,28.9,3.23,-1.24,3.18,-2.28,2.15,11.1,-1.59
CNCC(=O)N1CC(c2cc(Nc3ncccn3)nc(C)n2)C1,0.103,10.7,6.11,-7.15,-4.33,-1.63,8.9,13.8,10.6,16.7,-1.56
CC(=O)N1CCC2(CC1)COCCN2CCN(C)C,-1.15,5.33,0.268,4.02,-4.25,-26.3,3.59,-11.5,2.08,-25,-5.07

# Reference: ChEMBL document CHEMBL3988442, “University of Dundee, Small-Polar-MMV Screening Library” (2021)
